The panel holds about 79,000 compounds, 15% with a hit somewhere; the sample as a whole holds those more often. No stated cut-off is given here; in the data, active means growth inhibition above about 70%; inactive means the rest.
Experiments:
[1] = NCI Yeast Anticancer Drug Screen. Data for the rad50 strain (AID 155);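 further: 0% = growth of vehicle-only cultures of the same strain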; conditions: S. cerevisiae rad50 strain growth inhibition; at 50.0 µM; hits give high values
Method in brief: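 Genetically altered yeast (DNA repair pathway); compound treatment; growth inhibition vs vehicle ctrl.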

[2] = NCI Yeast Anticancer Drug Screen. Data for the mec2-1 strain (AID 157); conditions: S. cerevisiae mec2-1 strain, at 50.0 µM, hits give high values
Method in brief: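 Yeast mec2-1 mutant treated with compound. Readout: growth inhibition vs vehicle controls.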

[3] = NCI Yeast Anticancer Drug Screen. Data for the sgs1 mgt1 strain (AID 161);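 further: 0% = growth of cultures given vehicle only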; conditions: S. cerevisiae sgs1 mgt1 strain, at 50.0 µM, hits give high values
Method in brief: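 Read-out: growth inhibition vs vehicle controls. Cells: mutant yeast strain deficient in DNA damage repair.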

[4] = NCI Yeast Anticancer Drug Screen. Data for the cln2 rad14 strain (AID 165);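 further: 0% = growth equal to vehicle treated cultures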; conditions: S. cerevisiae cln2 rad14 strain, at 50.0 µM, hits give high values
Method in brief: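 cln2 rad14 yeast strain; compound exposure; growth inhibition read vs vehicle controls.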

[5] = NCI Yeast Anticancer Drug Screen. Data for the bub3 strain (AID 167); conditions: S. cerevisiae bub3 mutant strain, at 50.0 µM, hits give high values
Method in brief: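 Yeast carrying a defined mutation is treated with each compound, and growth is compared with that of vehicle-exposed cells to give inhibition.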

[6] = NCI Yeast Anticancer Drug Screen. Data for the mlh1 rad18 strain (AID 175); conditions: S. cerevisiae mlh1 rad18 strain growth inhibition; at 50.0 µM; hits give high values
Method in brief: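 Yeast w/ defined DNA-repair lesions; compound exposure; growth vs vehicle controls → % inhibition.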

Measured: growth inhibition

COc1cc2c(cc1C(CC(C)=O)c1cc(OC)c(OC)c(OC)c1)OCO2 (stereo unspecified)
inactive: [1] -11.6% | [2] -10.2% | [3] -12% | [4] -5.3% | [5] 11% | [6] -6.15%

COc1ccc(CN=CN/C(C#N)=C(\N)C#N)cc1OC
inactive: [1] -21.2% | [2] -49.8% | [3] -28.6% | [4] 6.55% | [5] 4.35% | [6] -23.6%

COc1ccc2c(c1)CCCN2
inactive: [1] -3.4% | [2] -23% | [3] -4.05% | [4] -20.1% | [5] -13.3% | [6] 3.65%

COc1ccc(/C=C2\N=C(c3ccc([N+](=O)[O-])cc3)OC2=O)cc1
inactive: [1] -2.7% | [2] -6% | [3] -8.35% | [4] -9.5% | [5] 0.55% | [6] 18.4%

Cc1ccc(S(=O)(=O)OC(CI)C2OC(c3ccccc3)OC3COC(c4ccccc4)OC32)cc1 (stereo unspecified)
inactive: [1] 0.25% | [2] 13.2% | [3] 7.7% | [4] 8.6% | [5] 16.1% | [6] 25.6%

CCOC(=O)c1csc(N)n1
inactive: [1] -24.5% | [2] 7.35% | [3] -15.1% | [4] -39.6% | [5] -9.7% | [6] -18.3%

CC(=O)Nc1ccc([N+](=O)[O-])cc1Cl
inactive: [1] 27.6% | [2] 16.9% | [3] 16.8% | [4] -3.15% | [5] 5.1% | [6] 26.4%

CC(C)(C)NC(=O)c1cccc(C(N)=O)n1
inactive: [1] -10.4% | [2] -16.1% | [3] -11.8% | [4] -21.6% | [5] -4.25% | [6] -0.6%

Cc1cc(N=Nc2ccc(N(C)C)cc2)ccn1
inactive: [1] 21.6% | [2] 7.2% | [3] 6.1% | [4] -52.8% | [5] 13.7% | [6] 0.9%

Brc1cccc(C2ON=C(c3ccccc3)N2C23CC4CC(CC(C4)C2)C3)c1 (stereo unspecified)
inactive: [1] 2.2% | [2] -7.45% | [3] -1.75% | [4] -14.7% | [5] -7.55% | [6] -7.7%

O=C1CC2CCC(C1)S2
inactive: [1] -18.1% | [2] -28.6% | [3] -15.4% | [4] 16.1% | [5] -2.95% | [6] -33%

CC(C)(C)CC(=O)Nc1ccccc1
inactive: [1] 28.9% | [2] -4.15% | [3] -17.1% | [4] 13.7% | [5] -8.9% | [6] 9.25%

CCOC(=O)Cn1c(=O)c2nc(SC)sc2n(CC)c1=S
inactive: [1] -21.8% | [2] 21.1% | [3] -1.15% | [4] -6.55% | [5] 9.45% | [6] 4%

COC(=O)[C@]1(C)CCC[C@]2(C)c3ccc(C(C)=O)cc3C(=O)C[C@@H]12
inactive: [1] -1.5% | [2] -10.8% | [3] 9.5% | [4] -31.6% | [5] -8.5% | [6] -15.1%

Cc1c(C)c(C)c2cc3c(C)c(C)c(C)c(C)c3cc2c1C
inactive: [1] -4.55% | [2] -1.9% | [3] -8.5% | [4] -2.35% | [5] 6.45% | [6] -11.6%

CC(Nc1cc(Cl)ccc1C(=O)O)C(=O)O (stereo unspecified)
inactive: [1] 0.9% | [2] 14.7% | [3] -9.75% | [4] -40.1% | [5] -11.2% | [6] -8.05%

CC(=O)Nc1ccc2c(c1)C(N1CCCCC1)c1ccccc1-2 (stereo unspecified)
inactive: [1] -42.2% | [2] -17.8% | [3] 4.2% | [4] -40.1% | [5] -2.6% | [6] -5.4%

O=C(O)C1CC2CC2C1 (stereo unspecified)
inactive: [1] 2.6% | [2] 12% | [3] -2.8% | [4] 9.9% | [5] 16.1% | [6] 9.1%

CCN(CC)CCOC(=O)c1ccc(NC(=O)OCCC(C)OC(=O)Nc2ccc(C(=O)OCCN(CC)CC)cc2)cc1 (stereo unspecified)
inactive: [1] -1.55% | [2] 1.2% | [3] -1.65% | [4] -4.4% | [5] -6.6% | [6] 11.9%

CC1(CO)CCCC1NCCNC1CCCC1(C)CO (stereo unspecified)
inactive: [1] 8.6% | [2] -6.7% | [3] 3.35% | [4] 10.3% | [5] -27.9% | [6] 15.5%

N#CNc1nc(N)cc(=O)[nH]1
inactive: [1] -4.65% | [2] -23.6% | [3] -2.45% | [4] 3% | [5] -27.1% | [6] 11.2%
